In PubChem BioAssay (EPA / NIEHS):
Activity calls are given as the source filed them. The calls were made as follows: active = hit-call score of the fitted dose curve at least 0.9, where 1 is the maximum; inconclusive = response in the unintended direction; inactive = score below 0.9.

molecular target: Estrogen receptor (Homo sapiens) (UniProt P03372); experiment: OT_ERa_GFPERaERE_0120: Odyssey Thera (OT) 2-hour HeLa Transcription Induction Assay for Estrogen Receptor (AID 2283382)
Procedure: OT_ERa_GFPERaERE_0120 is a cell-based, single-readout assay that uses HeLa, a human cervix cell line, with measurements taken at 2 hours after chemical dosing in a 384-well plate.OT_ERa_GFPERaERE_0120 is one of one assay component(s) measured or calculated from the OT_ERa_GFPERaERE_0120 assay. It is designed to make measurements of fluorescent protein induction, a form of inducible reporter, as detected with optical microscopy: fluorescence microscopy signals by Microscopy technology.Data from the assay component OT_ERa_GFPERaERE_0120 was analyzed into 1 assay endpoint. This assay endpoint, OT_ERa_EREGFP_0120, was analyzed in the positive analysis fitting direction relative to DMSO as the negative control and baseline of activity. Using a type of inducible reporter, measures of receptor for gain-of-signal activity can be used to understand the reporter gene at the pathway-level as they relate to the gene ESR1. Furthermore, this assay endpoint can be referred to as a primary readout, because the performed assay has only produced 1 assay endpoint. To generalize the intended target to other relatable targets, this assay endpoint is annotated to the nuclear receptor intended target family, where the subfamily is steroidal.
All assay endpoints are quantified using high content image analysis algorithms.

Chain of Estrogen receptor (Homo sapiens) (P03372 whole entry, looked up): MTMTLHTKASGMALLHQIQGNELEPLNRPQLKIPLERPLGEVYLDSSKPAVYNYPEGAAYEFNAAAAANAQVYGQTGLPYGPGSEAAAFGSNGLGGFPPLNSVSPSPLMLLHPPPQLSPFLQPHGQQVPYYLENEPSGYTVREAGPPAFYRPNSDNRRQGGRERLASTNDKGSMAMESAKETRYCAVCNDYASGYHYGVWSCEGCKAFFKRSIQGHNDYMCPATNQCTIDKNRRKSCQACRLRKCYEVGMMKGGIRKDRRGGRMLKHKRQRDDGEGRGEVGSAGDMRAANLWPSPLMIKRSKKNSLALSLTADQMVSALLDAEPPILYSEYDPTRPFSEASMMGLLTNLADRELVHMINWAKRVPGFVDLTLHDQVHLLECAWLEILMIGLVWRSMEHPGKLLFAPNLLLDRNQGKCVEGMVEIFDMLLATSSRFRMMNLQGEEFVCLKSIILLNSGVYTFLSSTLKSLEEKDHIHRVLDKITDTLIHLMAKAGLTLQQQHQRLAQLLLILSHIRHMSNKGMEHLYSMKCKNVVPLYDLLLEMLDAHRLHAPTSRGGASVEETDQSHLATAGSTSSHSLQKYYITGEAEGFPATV

| SMILES | outcome | AC50 |
| --- | --- | --- |
| C=C(C)C#N | inactive |  |
| CCOP(=S)(OCC)Oc1nc(Cl)c(Cl)cc1Cl | inactive |  |
| CC(=O)C=C(C)C |  | 22.9 µM (active) |
| COc1ccc(C=O)cc1OC | inactive |  |
| CC1(C)CCC(Cc2ccc(Cl)cc2)C1(O)Cn1cncn1 (stereo not given) | inactive |  |
| O=C1C(Cl)=C(Cl)C(=O)c2ccccc21 | inactive |  |
| Cn1sc(Cl)cc1=O | inactive |  |
| C=CC(=O)OCCCCCC(C)C | inactive |  |
| C=C(C)C(=O)[O][Sn]([CH2]CCC)([CH2]CCC)[CH2]CCC |  | 0.772 µM (active) |
| COP(=O)(OC)O/C(=C\Cl)c1cc(Cl)c(Cl)cc1Cl | inactive |  |
| COP(=O)(OC)OC | inactive |  |
| COc1ccc(C=O)cc1 | inactive |  |
| Clc1ccc(COC(Cn2ccnc2)c2ccc(Cl)cc2Cl)cc1 (stereo not given) | inactive |  |
| O=C1CCCN1 | inactive |  |
| O=C(Nc1ccc2[nH]ccc2c1)c1cc2cc(F)ccc2n1Cc1cccc(F)c1 | inactive |  |
| CC(=O)c1cc(C(C)(C)C)cc2c1CCC2(C)C | inactive |  |
| N#CN=C(N)N | inactive |  |
| NC(=O)O | inactive |  |
| CC(C)(c1ccccc1)c1ccc(O)c(C(C)(C)c2ccccc2)c1 | inactive |  |
| CC(C)(C)c1cc(O)ccc1O | inactive |  |

| SMILES | outcome | AC50 |
| --- | --- | --- |
| Cl/C=C\C[N+]12CN3CN(CN(C3)C1)C2 | inactive |  |
| O=[N+]([O-])c1ccc(O)c([N+](=O)[O-])c1 | inactive |  |
| CCCCCCCCSC(=O)Oc1cc(Cl)nnc1-c1ccccc1 | inactive |  |
| CC(C)C1CCC(Cc2ccc(Cl)cc2)C1(O)Cn1cncn1 (stereo not given) |  | 90.2 µM (active) |
| Cc1ccccc1C(=O)Nc1cccc(OC(C)C)c1 | inactive |  |
| CC(C)(OO)c1ccccc1 | inactive |  |
| CCCCOCCOC(C)=O | inactive |  |
| CC(C)c1cccc(C(C)C)c1O | inactive |  |
| Cc1ccc(N)cc1Cl |  | 0.789 µM (active) |
| Cl/C=C/Cl | inactive |  |
| OCc1ccco1 | inactive |  |
| O=C/C=C/c1ccccc1 | inactive |  |
| COc1cc(OC)nc(NC(=O)NS(=O)(=O)c2ncccc2C(=O)N(C)C)n1 | inactive |  |
| c1cc[c]([Hg][c]2ccccc2)cc1 | inactive |  |
| CNC(=O)O/N=C/C(C)(C)S(C)=O (stereo not given) | inactive |  |
| Clc1nc(Cl)nc(Cl)n1 | inactive |  |
| Fc1ccc(C2(Cn3cncn3)OC2c2ccccc2Cl)cc1 (stereo not given) | inactive |  |
| BrCCBr | inactive |  |
| CCC(C)(C)c1ccc(O)c(C(C)(C)CC)c1 | inactive |  |
| COP(=S)(OC)Oc1ccc(Sc2ccc(OP(=S)(OC)OC)cc2)cc1 | inactive |  |
